Results from PubChem BioAssay AID624310 (Broad Institute, 2012).
Active and inactive are the calls of the source.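 Rule for the calls: active = compound lowering absorbance whose fitted half-maximal concentration is at most twice its top valid dose; inconclusive = flat fit with 30 to 70% inhibition, or poor fit; inactive = the rest, including wrong-direction or flat responses.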

Molecular target: Protein disulfide-isomerase (Homo sapiens) (UniProt P07237)
Test: inhibition of PDI-catalysed insulin clumping – biochemical, turbidity, absorbance, dry powder samples, confirmation (AID 624310)

Protein disulfide-isomerase (Homo sapiens), sequence (P07237 whole entry, looked up): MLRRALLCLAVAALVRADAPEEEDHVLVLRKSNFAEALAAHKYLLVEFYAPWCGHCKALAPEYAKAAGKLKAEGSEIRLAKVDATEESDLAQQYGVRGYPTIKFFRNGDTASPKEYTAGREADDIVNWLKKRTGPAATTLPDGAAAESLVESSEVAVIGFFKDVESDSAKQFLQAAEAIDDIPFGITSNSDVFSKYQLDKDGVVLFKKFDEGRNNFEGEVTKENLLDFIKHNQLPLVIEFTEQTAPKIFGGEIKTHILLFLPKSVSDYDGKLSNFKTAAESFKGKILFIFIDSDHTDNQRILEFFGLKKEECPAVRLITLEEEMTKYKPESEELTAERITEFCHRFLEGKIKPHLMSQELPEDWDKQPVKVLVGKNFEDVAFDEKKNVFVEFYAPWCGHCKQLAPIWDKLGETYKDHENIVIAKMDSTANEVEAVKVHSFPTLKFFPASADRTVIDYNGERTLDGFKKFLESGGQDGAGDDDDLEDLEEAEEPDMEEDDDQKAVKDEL

C[C@H]1CN([C@@H](C)CO)C(=O)c2cccc(NS(C)(=O)=O)c2O[C@H]1CN(C)Cc1ccc(Oc2ccccc2)cc1
outcome: inactive
